Test results published in PubChem BioAssay AID652257 (The Scripps Research Institute Molecular Screening Center, 2013).
Among all 370,000 compounds or so, about 4,800 (1.3%) were called active. This excerpt belongs to a sample that is enriched for actives. A number with no mark means an inactive call.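 How the source made its calls: active means inhibition above about 21% made by adding two undisclosed values (limit read from the data); inactive means the rest.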

target: Protein arginine N-methyltransferase 1 (Homo sapiens) (UniProt Q99873); test: human PRMT1 activity-probe blockers – biochemical, fluorescence polarization, primary screen (AID 652257); conditions: recombinant PRMT1, activity-based probe fluorescence polarization; at 2.79 µM; active compounds read high
Sequence (Q99873 whole entry, looked up): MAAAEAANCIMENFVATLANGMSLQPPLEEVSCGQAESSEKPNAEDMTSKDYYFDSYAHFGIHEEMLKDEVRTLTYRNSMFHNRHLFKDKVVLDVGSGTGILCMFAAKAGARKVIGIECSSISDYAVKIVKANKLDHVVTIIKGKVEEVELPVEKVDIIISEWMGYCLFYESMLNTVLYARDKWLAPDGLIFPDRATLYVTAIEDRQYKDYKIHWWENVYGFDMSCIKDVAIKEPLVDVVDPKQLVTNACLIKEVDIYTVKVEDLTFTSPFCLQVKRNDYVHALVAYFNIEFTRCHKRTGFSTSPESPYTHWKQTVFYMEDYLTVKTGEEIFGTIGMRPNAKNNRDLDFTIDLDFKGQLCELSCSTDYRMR

SMILES	inhibition
Cc1sc2nc(CSCC(=O)Nc3c(Cl)cccc3Cl)[nH]c(=O)c2c1C	13.1%
CCOC(=O)c1c(N)c(C#N)nn1-c1ccccc1C(=O)OC	6.05%
O=S1(=O)c2c(cccc2N2CC[C@H](O)C2)O[C@@H]2CCN1C2	-1.77%
Cc1ccc(CSCC(N)C(=O)O)cc1 (stereo not drawn)	0.39%
CN(C)S(=O)(=O)c1ccc(NC(=O)COC(=O)c2n[nH]c3ccccc23)cc1	-3.56%
CCCC(C(=O)NCc1ccco1)N(C(=O)CNS(=O)(=O)c1ccccc1)C1CCCC1 (stereo not drawn)	-1.78%
CC1(C)SC2c3ccccc3C(=O)N2[C@@H]1C(=O)NCc1ccco1 (stereo partly drawn)	2.92%
COc1ccc(CSc2nnc(-c3cccc(C)c3)n2C)cc1	8.96%
COc1ccc(OCCCC(=O)Nc2nnc(C3CCCO3)s2)cc1 (stereo not drawn)	2.04%
COc1ccccc1/C=C/C=N/n1c(-c2ccc(Cl)cc2Cl)n[nH]c1=S	21.3% (active)
Cc1cc2nc(-c3ccco3)c(Cc3cccc(F)c3)n2c(C)c1Br	36.5% (active)
Clc1ccc(C(Cn2ccnc2)OCc2ccsc2Cl)c(Cl)c1 (stereo not drawn)	1.55%
COc1ccc(-n2c(SCC(=O)Nc3ccc4c(c3)OCCO4)nnc2-c2ccc(Cl)cc2)cc1	-2.7%
CCOC(=O)C1(Cc2ccc(Cl)cc2)CCN(C(=O)C2=NNC(=O)CC2)CC1	3.16%
CC1CCN(C(=S)c2cccc(O)c2)CC1	3%
O=C(NC1=CC(=O)c2ccccc2C1=O)c1ccccc1	36.9% (active)
CC1CCN(C(=O)CSc2nnc(-c3ccco3)n2N)CC1	-3.61%
COc1ccc(CN2C/C(=C/c3ccccc3)N3C(=O)C[C@@H](c4ccccc4)N=C23)c(OC)c1	0.52%
COC(=O)C[C@@H]1CC[C@H]2[C@@H](COc3ccc(NS(=O)(=O)CC(F)(F)F)cc3C(=O)N2C)O1	4.04%
CCc1ccc(N(C(=O)c2csnn2)C(C(=O)NC2CCCCC2)c2ccncc2)cc1 (stereo not drawn)	0.98%
O=C(NCc1ccc(F)cc1F)[C@@H]1CCCN1C(=O)[C@@H]1CCCN1C(=O)c1cccc(Cl)c1	-3.37%

SMILES	inhibition
CN(c1ccccc1)S(=O)(=O)c1ccc(C(=O)NCc2cccnc2)cc1	-4.64%
O=c1[nH]c2ccccc2s1	5.51%
CN(C)S(=O)(=O)c1ccc(Cl)c(NC(=O)COC(=O)CC(NC(N)=O)c2ccc(Cl)cc2)c1 (stereo not drawn)	-6.61%
Brc1ccccc1C1N=C(c2ccccc2)NO1 (stereo not drawn)	3.27%
COc1cccc(CNC(=O)CNS(=O)(=O)c2ccc3nc(C)sc3c2)c1OC	-2.5%
Cc1cc(C)n2ncc(C(=O)Nc3ccc4c(c3)OCCO4)c2n1	-2.31%
O=c1[nH]c2ccccc2n2c(-c3ccccc3)nnc12	85.2% (active)
Fc1ccc(COc2cccc(-c3n[nH]c(=S)o3)c2)cc1	31.7% (active)
CN(C)C(=O)N=NC(=O)N(C)C	27.4% (active)
NC(=O)c1sc2nc3c(c(-c4ccccc4)c2c1N)CCC3	21.5% (active)
OCCN1CCN(C(=S)c2ccc(-c3ccccc3)cc2)CC1	32% (active)
Cc1nnc(SCc2cc(=O)[nH]c(N3CCN(Cc4ccccc4)CC3)n2)s1	-2.63%
COC(=O)C1CN(Cc2cn(Cc3ccc(F)cc3)nn2)CCS(=O)(=O)N1Cc1ccc(Cl)cc1 (stereo not drawn)	-0.68%
COc1ccc(/C=N/n2c(C)cc(C)cc2=O)cc1	-4.04%
C=CCN1C(=O)[C@@H](CC(=O)N2CCN(C(=O)c3ccco3)CC2)[C@]2(C(=O)OC)CCCCC=C12	0.68%
COP(=O)(O)CNC(=O)OCc1ccccc1	-3.79%
CCOC(=O)c1csc(NC(=O)C2CCCN(S(=O)(=O)c3ccc(Cl)s3)C2)n1 (stereo not drawn)	-5.11%
O=C1/C(=C/c2cccs2)SC(=S)N1C1CCS(=O)(=O)C1 (stereo not drawn)	0.87%
COc1cc(NC(=O)C2CCCN(S(=O)(=O)c3ccc(C(C)(C)C)cc3)C2)cc(OC)c1 (stereo not drawn)	-5.91%
COc1ccc(C(=O)C(C)OC(=O)c2cccc(S(=O)(=O)Nc3c(C)n(C)n(-c4ccccc4)c3=O)c2)cc1 (stereo not drawn)	-2.91%
COc1ccccc1OCCC(=O)OCC(=O)NCc1ccccc1	0.43%

SMILES	inhibition
O=C(NCc1cccs1)C1CCCN(S(=O)(=O)c2ccc([N+](=O)[O-])cc2)C1 (stereo not drawn)	0.46%
COC(=O)c1ccccc1-n1cc(COC(=O)NCCc2ccccc2)nn1	-0.03%
COc1cccc(Cn2cc(COC(=O)Nc3ccc(F)cc3)nn2)c1	0.72%
CC1Sc2ccc(C(=O)NCc3ccccc3Cl)cc2NC1=O (stereo not drawn)	1.76%
Cc1sc2nc(SCC(=O)c3ccc(O)c(O)c3)n(Cc3ccco3)c(=O)c2c1C	25.1% (active)
Cc1cc(C)c(NC(=O)CN2CCOCCOCCOCCOCC2)c(C)c1	-1.78%
c1ccc(CSc2ncnc3c2sc2nc(N4CCOCC4)c4c(c23)CCCC4)cc1	-1.26%
CCOC(=O)[C@]12CCCCC/C=C\1N(Cc1ccc(OC)cc1)C(=O)[C@H]2CC(=O)NCCCN1CCCC1=O	0.39%
CC1(C)CC(CNCCC(c2ccc(F)cc2)c2ccco2)CCO1 (stereo not drawn)	-2.86%
CCCC(=O)NC(Nc1ccccc1OC)C(Cl)(Cl)Cl (stereo not drawn)	1.36%
CCCOc1ccc(C(=O)C(CCC(CNCC)C(=O)c2ccc(OCCC)cc2)CNCC)cc1 (stereo not drawn)	-1.8%
Nc1nc(NC(=O)/C=C/c2ccc(F)cc2)nn1-c1ccccc1	-3.14%
CCOC(=O)c1ccc(N2C(=O)CC(N3CCC(C(=O)OCC)CC3)C2=O)cc1 (stereo not drawn)	53.2% (active)
COc1ccc(CN2C(=O)CC(Cc3ccc(C)cc3)C2=O)cc1OC (stereo not drawn)	2.37%
S=c1[nH]nc(CSCc2ccc(Cl)cc2Cl)n1-c1ccccc1	21.5% (active)
COc1ccc(NC(=O)CSc2nc(SC)ns2)c(OC)c1	36.5% (active)
Cc1ccc(-n2c(SCC(=O)Nc3ccc(S(=O)(=O)Nc4nccs4)cc3)nnc2-c2cccnc2)cc1	-3.77%
O=C(OC12CCCN(C1)/C(=C/c1cccnc1)C2)C1CCCC1 (stereo not drawn)	0.1%
COc1ccc(Cc2nnc(SCC(=O)N(c3ccccc3)C(C)C)n(N)c2=O)cc1	-6.66%
COc1cccc(NC(=O)CN(C)C(=O)c2cc(Cl)nc3ccccc23)c1	-4.52%
C=CC1=CCN(S(=O)(=O)C(C)(C)C)[C@@H]1CCO	-1.03%

SMILES	inhibition
COc1ccccc1Oc1ccc(N/C=C2/CCCC2=O)cc1	-1.7%
CCOc1ccc(NC(=O)C(C)N2C(=O)c3ccccc3C2=O)cc1 (stereo not drawn)	-1.49%
NC(=O)C[C@@H]1NC(=O)CNC(=O)c2cc([N+](=O)[O-])cc(I)c2NCCC(C(N)=O)NC1=O (stereo partly drawn)	-3.5%
O=C(COC(=O)Cn1cnc2ccccc21)Nc1cccc2c1C(=O)c1ccccc1C2=O	26.1% (active)
COc1cc(NC(=S)N2CCCC(C)C2)cc(OC)c1OC (stereo not drawn)	5.72%
COC(=O)/C=C\C(=O)Nc1cccc([N+](=O)[O-])c1	91.7% (active)
O=c1cc(CCl)nc2scc(-c3ccccc3)n12	6.61%
CCOc1ccc(C(=O)CCC(=O)NC2=NCCS2)cc1	0.3%
O=C(OC12CCCN(C1)/C(=C/c1ccccc1)C2)c1ccco1 (stereo not drawn)	-3.75%
COC(=O)[C@]12C[C@H](CC(=O)N3CCOCC3)C(=O)N(Cc3ccc(Cl)cc3Cl)C1=C[C@H](C(C)C)O[C@@H]2C1CC1	3.55%
COC(=O)[C@]12C[C@H](CC(=O)NCc3cccc4ccccc34)C(=O)N(CCc3ccc(OC)c(OC)c3)C1=C[C@H](C1CCCC1)O[C@@H]2C	-7.72%
COCCCNC(=O)C[C@H]1C[C@@]2(C(=O)OC)C(=C[C@H](C(C)(C)C)O[C@@H]2C)N(Cc2ccc(Cl)cc2Cl)C1=O	4.84%
CC(C)N1CCCCC(NC(=O)c2ccc3ccccc3c2)C1=O (stereo not drawn)	1.16%
C=CCN1[C@@H](Cc2ccccc2)COc2cccc(N3CCSCC3)c2S1(=O)=O	2.18%
CC(C)CNC(=O)OCc1cn(Cc2ccc(F)cc2)nn1	-6.07%
COc1ccc(CCNC(=O)CSc2nc3c([nH]2)c(=O)n(C)c(=O)n3C)cc1	1.93%
O=C(c1cccnc1)N(c1cc2sc(=O)oc2c2ccccc12)S(=O)(=O)c1ccccc1	78.8% (active)
Cc1cccc(NC(=O)CSc2nnc(CCNC(=O)OC(C)(C)C)o2)c1C	-1.24%
O=C(CCN1CCc2ccccc2C(O)(c2ccccc2)C1)c1ccc2c(c1)OCCO2 (stereo not drawn)	51.5% (active)
CCCCOCCCNC(=O)C[C@H]1C[C@@]2(C(=O)OC)C(=C[C@H](C(C)(C)C)O[C@@H]2C)N(CCc2ccc(OC)c(OC)c2)C1=O	-3.25%
